Test results taken from PubChem BioAssay (NCI).
This is part of a sample that, as a whole, favours compounds with a hit. Of some 83,000 tested, about 20% had one in any assay.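 Note: values are percent growth. 100 is the growth of untreated cells, values between 100 and 0 indicate rising inhibition; between -100 and 0 indicates cell death.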 A number with no mark means an inactive call. Calls of active or inactive are those of the source. The calls were made as follows: active = growth percent below 10; inactive = the rest.

Tests used:
Experiment in all cases: NCI-60 one-dose screen, 48 h (100 = growth as untreated, 0 = no growth, -100 = all killed)
HCT-15 colon = details: 10 µM unless noted
HT29 colon = details: 10 µM unless noted
SNB-75 CNS = details: 10 µM unless noted
SNB-19 CNS = details: 10 µM unless noted
U251 CNS = details: 10 µM unless noted
PC-3 prostate = details: 10 µM unless noted
SK-MEL-5 melanoma = details: 10 µM unless noted
LOX IMVI melanoma = details: 10 µM unless noted
SK-MEL-28 melanoma = details: 10 µM unless noted
SK-MEL-2 melanoma = details: 10 µM unless noted
EKVX NSCLC = details: 10 µM unless noted
SN12C renal = details: 10 µM unless noted
UO-31 renal = details: 10 µM unless noted
TK-10 renal = details: 10 µM unless noted
ACHN renal = details: 10 µM unless noted
CAKI-1 renal = details: 10 µM unless noted
A498 renal = details: 10 µM
HL-60(TB) leukemia = details: 10 µM unless noted
CCRF-CEM leukemia = details: 10 µM unless noted

SMILES	growth (HCT-15 colon)	growth (HT29 colon)	growth (SNB-75 CNS)	growth (SNB-19 CNS)	growth (U251 CNS)	growth (PC-3 prostate)	growth (SK-MEL-5 melanoma)	growth (LOX IMVI melanoma)	growth (SK-MEL-28 melanoma)	growth (SK-MEL-2 melanoma)	growth (EKVX NSCLC)	growth (SN12C renal)	growth (UO-31 renal)	growth (TK-10 renal)	growth (ACHN renal)	growth (CAKI-1 renal)	growth (A498 renal)	growth (HL-60(TB) leukemia)	growth (CCRF-CEM leukemia)
C[C@@]1(CCCCCCCCCc2ccc(O)cc2)C[C@]2(C)OC(=O)C[C@@H]2OO1	83.7%	102%	95%	96.6%	92.8%	61.7%	105%	-81.2% (active)	99.5%	117%	98.7%	98.5%	16.7%	112%	65.5%	65.1%	104%	81%	75.4%
Cc1cc(N(CCCl)CCCl)ccc1C=Nc1ccccc1-c1ccccc1	79.4%	89.3%	66.1%	77.9%	63.3%	85.5%	85.7%	66.3%	95.2%	115%	101%	54.8%	59.5%	88.2%	34.4%	27.6%	–	48.4%	54.2%
Nc1cc2nc3ccccc3nc2cc1N	88.5%	105%	85.5%	85.6%	77.2%	79.3%	87%	80.8%	129%	107%	84.8%	80.5%	74.2%	110%	–	101%	78.3%	87.5%	94%
Cc1ccc(S(=O)(=O)C(Cl)(Cl)Cl)cc1	100%	89%	81.5%	102%	88.7%	67.4%	99.9%	98.3%	107%	97.5%	101%	98.7%	97.3%	89.5%	105%	87.9%	103%	91.1%	82.7%
Cn1cc(-c2csc(-c3cn(CCCCN4CCCCC4)c4ccccc34)n2)c2cccnc21	-74.9% (active)	-85.6% (active)	53.1%	-32.1% (active)	-72.3% (active)	51.3%	-92.1% (active)	-72.6% (active)	-79.2% (active)	37.9%	69.9%	81.8%	-77.8% (active)	50.2%	-96.4% (active)	–	81%	-62.3% (active)	-11% (active)
CC1[C@H](C)OC(=O)CC(O)CC(O)CC(O)CCC(O)C(O)C[C@]2(O)CC(O)C(C(=O)O)C(CC(OC3O[C@H](C)[C@@H](O)[C@H](N)[C@@H]3O)/C=C/C=C/C=C/C=C/CC/C=C/C=C/[C@H](C)[C@H]1O)O2 (stereo partly drawn)	109%	107%	103%	109%	92.4%	98.7%	97.2%	89.7%	110%	134%	104%	98.5%	93.2%	123%	90.8%	88.6%	114%	110%	90.6%
O=C1C2C(C(=O)[N]1[Hg][c]1cccs1)C1(Cl)C(Cl)=C(Cl)C2(Cl)C1(Cl)Cl (stereo not drawn)	-76.8% (active)	8.75% (active)	59.5%	51.5%	-67.6% (active)	33.4%	24%	-90.7% (active)	-76.9% (active)	54.6%	34.5%	-46.9% (active)	-29.8% (active)	49.9%	-35.7% (active)	1.56% (active)	124%	-12.1% (active)	-14.1% (active)
COc1ccc2c(c1)c(-c1nc(-c3c[nH]c4ncccc34)cs1)cn2CCCCN1CCCCC1	-76.7% (active)	-72.4% (active)	-75.4% (active)	-71.1% (active)	-75.3% (active)	-79% (active)	-81.3% (active)	-83.1% (active)	-85.1% (active)	-53.2% (active)	49.4%	-75.2% (active)	-87.6% (active)	-16.6% (active)	-92.2% (active)	–	58.2%	-69.8% (active)	-38.7% (active)
CC(=O)OC[C@]1(C)C=C2C(=O)[C@](C)(O)C3(CC3)C(C)=C2[C@H]1O	-8.75% (active)	-12% (active)	-91.5% (active)	-16.5% (active)	1.39% (active)	-15.6% (active)	-62% (active)	-30.3% (active)	-56% (active)	-55.1% (active)	-13.7% (active)	-5.94% (active)	-47.3% (active)	-15.3% (active)	-12.4% (active)	1.8% (active)	–	-12.4% (active)	14.6%
CC(C)CCC1(CCCl)C(=O)NC(=O)NC1=O	98.9%	109%	85.3%	97.7%	94.4%	98.8%	97.4%	97%	98.4%	104%	–	95.6%	91%	100%	102%	94.6%	89.4%	108%	95.3%
c1cnc2[nH]cc(-c3csc(-c4cn(CCCCN5CCCCC5)c5ccccc45)n3)c2c1	51%	34.4%	70.3%	90.4%	86.3%	63.1%	70.4%	84.2%	83%	97.6%	83.1%	75.2%	49.2%	124%	98.5%	–	95.7%	47.9%	62.9%
O=C1OCC2=C1C(c1ccccc1)c1cc3c(cc1N2)OCO3 (stereo not drawn)	10.9%	4.87% (active)	45.9%	36.2%	9.54% (active)	25.9%	-39.6% (active)	26.2%	64.2%	15.6%	48%	21.5%	45.6%	56.9%	27.1%	38.8%	-6.52% (active)	2.29% (active)	11.6%
CNCc1cccnc1	108%	85.7%	104%	115%	99.6%	89%	106%	98.2%	120%	112%	114%	111%	93.9%	113%	106%	–	104%	–	96.6%
CC1(C)N=C(N)N=C(N)N1c1ccc(CCCCc2ccc(Cl)c(S(=O)(=O)F)c2)c(Cl)c1	37.3%	16.3%	35.1%	31.6%	28.8%	15.1%	10.6%	13.6%	58.2%	38.7%	45.3%	24.6%	27.3%	41.7%	28.2%	–	69.6%	–	3.5% (active)
CC[C@H](C)[C@H](NC(=O)C12CC(NC(C)=O)(C1)C2)C(=O)N(C)[C@H](C[C@@H](OC(C)=O)c1nc(C(=O)N[C@@H](Cc2ccccc2)C[C@H](C)C(=O)OC)cs1)C(C)C	29.3%	5.65% (active)	44.8%	50.9%	11.6%	15.4%	-6.58% (active)	16.5%	61%	48.8%	38.3%	30.9%	59%	50.4%	43.8%	63.5%	-14.8% (active)	-10.1% (active)	12.2%
NC(=O)CNc1ccc([As]=[As]c2ccc(NCC(N)=O)cc2)cc1 (stereo not drawn)	44.1%	38.9%	24.5%	48.6%	12%	58.3%	23.7%	26.2%	74.6%	33.8%	23.1%	34%	54.4%	58.1%	71.2%	12.5%	58.1%	19.8%	10.9%
